According to PubChem BioAssay (NCI):
About 83,000 compounds went through this panel and 20% of them were active in at least one assay; those are over-represented in the sample as a whole.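 Results are percent growth after 48 hours of single-concentration exposure. 100 means growth as in untreated cells, lower positive values show inhibition; negative values down to -100 show cell death.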 The source made the active and inactive calls. How the source made its calls: active means growth percent below 10; inactive means the rest.

Columns and labels:
Experiment in all cases: NCI-60 one-dose screen, 48 h (100 = growth as untreated, 0 = no growth, -100 = all killed)
[1] = tested on: DU-145 prostate; settings: 10 µM
[2] = tested on: K-562 leukemia; settings: 10 µM
[3] = tested on: MALME-3M melanoma; settings: 10 µM
[4] = tested on: MDA-MB-231 breast; settings: 10 µM
[5] = tested on: RXF 393 renal; settings: 10 µM
[6] = tested on: SF-268 CNS; settings: 10 µM
[7] = tested on: SF-295 CNS; settings: 10 µM
[8] = tested on: SF-539 CNS; settings: 10 µM
[9] = tested on: UACC-257 melanoma; settings: 10 µM
[10] = tested on: HCT-15 colon; settings: 10 µM
[11] = tested on: HT29 colon; settings: 10 µM
[12] = tested on: SNB-75 CNS; settings: 10 µM
[13] = tested on: SNB-19 CNS; settings: 10 µM
[14] = tested on: U251 CNS; settings: 10 µM
[15] = tested on: PC-3 prostate; settings: 10 µM
[16] = tested on: SK-MEL-5 melanoma; settings: 10 µM
[17] = tested on: UACC-62 melanoma; settings: 10 µM unless noted
[18] = tested on: LOX IMVI melanoma; settings: 10 µM
[19] = tested on: SK-MEL-28 melanoma; settings: 10 µM
[20] = tested on: M14 melanoma; settings: 10 µM

Measured: growth

C=CCOC(=O)C(=O)OCC=C
inactive: [1] 112% | [2] 95.1% | [3] 139% | [4] 108% | [5] 103% | [6] 103% | [7] 154% | [8] 91.8% | [9] 102% | [10] 100% | [11] 101% | [12] 102% | [13] 94.7% | [14] 106% | [15] 97% | [16] 98.8% | [17] 102% | [18] 111% | [19] 113%

O=c1[nH]nc(SC2CCCCC2)c(=O)[nH]1
inactive: [1] 114% | [2] 84.3% | [3] 95.7% | [4] 102% | [5] 129% | [6] 98.8% | [7] 118% | [8] 99% | [9] 91.2% | [10] 106% | [11] 97.1% | [12] 82.3% | [13] 103% | [14] 103% | [15] 90.6% | [16] 112% | [17] 113% | [18] 92.8% | [19] 94.8%

O=C(NN=C1CCCCC1)C(=O)NN=C1CCCCC1
inactive: [1] 121% | [2] 81.1% | [3] 127% | [4] 113% | [5] 107% | [6] 99.1% | [7] 113% | [8] 101% | [9] 108% | [10] 108% | [11] 98.6% | [12] 103% | [13] 110% | [14] 107% | [15] 89% | [16] 99.9% | [17] 109% | [18] 113% | [19] 100%

Cc1ccc(C(=O)c2ccccc2)c(C)c1
inactive: [1] 104% | [2] 125% | [3] 120% | [4] 97.8% | [5] 116% | [6] 102% | [7] 136% | [8] 98.9% | [9] 112% | [10] 105% | [11] 101% | [12] 84.4% | [13] 111% | [14] 110% | [15] 98.3% | [16] 107% | [17] 102% | [18] 93.7% | [19] 109%

COS(=O)(=O)c1ccc(Br)cc1
inactive: [1] 102% | [2] 136% | [3] 119% | [4] 92.5% | [5] 105% | [6] 84.9% | [7] 107% | [8] 102% | [9] 93% | [10] 104% | [11] 107% | [12] 89.4% | [13] 98.3% | [14] 89% | [15] 93.2% | [16] 104% | [17] 85.5% | [18] 97.2% | [19] 98.4%

CCC(C)(O)c1ccc(C)cc1 (centres undefined)
inactive: [1] 106% | [2] 116% | [3] 119% | [4] 107% | [5] 113% | [6] 92.9% | [7] 109% | [8] 103% | [9] 105% | [10] 107% | [11] 107% | [12] 91.7% | [13] 97.8% | [14] 105% | [15] 99.6% | [16] 98.5% | [17] 102% | [18] 106% | [19] 104%

CCOc1ccc2[nH]c(=S)sc2c1
inactive: [1] 111% | [2] 90.8% | [3] 97.8% | [4] 104% | [5] 116% | [6] 103% | [7] 111% | [8] 106% | [9] 104% | [20] 99% | [10] 108% | [12] 92% | [13] 103% | [14] 106% | [15] 101% | [16] 101% | [17] 104% | [18] 98.6% | [19] 109%

O=C(CN1CCNCC1)N1CCOCC1
inactive: [1] 130% | [2] 97.5% | [3] 96.3% | [4] 110% | [5] 123% | [6] 110% | [7] 102% | [8] 99.5% | [9] 109% | [20] 103% | [10] 104% | [12] 86.9% | [13] 102% | [15] 100% | [16] 110% | [17] 106% | [18] 98.4% | [19] 115%

CN(C)c1ccc(S(=O)(=O)O)cc1
inactive: [1] 110% | [2] 104% | [3] 103% | [4] 105% | [5] 103% | [6] 91.9% | [7] 107% | [8] 91.2% | [9] 107% | [10] 102% | [11] 102% | [12] 96.3% | [13] 109% | [14] 108% | [15] 88.9% | [16] 98.9% | [17] 108% | [18] 102% | [19] 110%

CCC(C)(C)C1CCC(O)CC1 (centres undefined)
inactive: [1] 107% | [2] 110% | [3] 96.4% | [4] 94.9% | [5] 109% | [6] 101% | [7] 114% | [8] 104% | [9] 99.8% | [10] 88.9% | [11] 97.5% | [12] 100% | [13] 100% | [14] 107% | [15] 99.2% | [16] 97.8% | [17] 98.2% | [18] 91.1% | [19] 114%

COc1cc(C(=O)N/N=C/c2cccc([N+](=O)[O-])c2)cc(OC)c1OC
inactive: [1] 87.4% | [2] 35.8% | [3] 40.1% | [4] 65.1% | [5] 60% | [6] 73.6% | [7] 48.2% | [8] 66.2% | [9] 76.3% | [20] 29.9% | [10] 52.1% | [12] 29.5% | [13] 69.7% | [14] 55.6% | [15] 67.5% | [16] 19% | [17] 50.5% | [18] 50.2% | [19] 62.1%

O=[N+]([O-])c1ccc(/C=C/C=C/c2ccccc2)c(Cl)c1
inactive: [1] 109% | [2] 91.8% | [3] 116% | [4] 89.6% | [5] 103% | [6] 111% | [7] 98.7% | [8] 99% | [9] 95.1% | [20] 106% | [11] 90.3% | [12] 94.2% | [13] 99.7% | [14] 92% | [16] 101% | [17] 96.6% | [18] 98% | [19] 106%

COc1ccc(/C=C/c2cccc[n+]2C)cc1
inactive: [1] 111% | [2] 100% | [3] 94.6% | [4] 111% | [5] 101% | [6] 97.2% | [7] 99.1% | [8] 103% | [20] 103% | [10] 99.1% | [11] 88% | [12] 83.2% | [13] 95.1% | [14] 77.6% | [15] 87% | [16] 105% | [17] 114% | [18] 94.2% | [19] 109%

CN(C)c1ccc2oc(=O)c3ccccc3c2c1
inactive: [1] 105% | [2] 109% | [3] 97.6% | [4] 77.6% | [5] 106% | [6] 100% | [7] 102% | [8] 80.4% | [9] 106% | [10] 101% | [11] 86.7% | [12] 57.1% | [13] 81.3% | [14] 94.3% | [16] 94.9% | [17] 68.8% | [18] 88.8% | [19] 113%

Nc1ccc(N=Nc2ccc(S(=O)(=O)O)cc2)c2ccccc12
inactive: [1] 106% | [2] 94.6% | [3] 83.4% | [4] 87.8% | [5] 101% | [6] 106% | [7] 99.5% | [8] 103% | [20] 99.1% | [10] 99.9% | [11] 107% | [12] 81.6% | [13] 106% | [14] 98.9% | [15] 87.4% | [16] 94.4% | [17] 90.7% | [18] 100% | [19] 103%

CC(C)=CC(=O)OC(=O)C=C(C)C
inactive: [1] 101% | [2] 99.1% | [3] 101% | [4] 99.6% | [5] 102% | [6] 103% | [7] 111% | [8] 105% | [20] 107% | [10] 102% | [11] 111% | [12] 90.3% | [13] 104% | [14] 102% | [15] 98.4% | [16] 98.8% | [17] 98.2% | [18] 109% | [19] 102%

CC1(C)N=C(N)N=C(N)N1c1ccc(Cl)cc1
inactive: [1] 55.2% | [2] 20.1% | [3] 63.4% | [4] 69% | [5] 71% | [6] 36.6% | [8] 22.7% | [9] 64% | [10] 73.6% | [11] 29.8% | [12] 75.8% | [13] 58% | [15] 33.1% | [16] 31.7% | [17] 41.4% | [18] 24.6% | [19] 90.4%
active: [7] 4.05%
